Compounds with a hit are over-represented: about 2.6% of the library has one in this group of screens.
PHOSPHO1 block – PubChem AID 1565; Phosphoethanolamine/phosphocholine phosphatase (Homo sapiens), Q8TCT1; recombinant PHOSPHO1, absorbance phosphatase assay; inhibition, % at 13.3 µM; actives 1.1% (n = 290,000); in the data active = inhibition above about 60%
Target sequence (Q8TCT1 whole entry, looked up): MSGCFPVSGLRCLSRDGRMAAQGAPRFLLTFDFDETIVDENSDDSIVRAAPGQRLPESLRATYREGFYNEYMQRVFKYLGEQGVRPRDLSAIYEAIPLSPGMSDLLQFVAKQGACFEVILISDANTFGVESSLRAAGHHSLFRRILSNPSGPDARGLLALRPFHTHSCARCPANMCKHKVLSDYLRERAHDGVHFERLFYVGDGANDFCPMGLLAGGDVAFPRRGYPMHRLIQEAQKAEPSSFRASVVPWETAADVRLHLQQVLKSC
MLLE-PAM2 inh – inhibitors of PABP1 MLLE–PAM2 peptide binding, primary screen, biochemical, fluorescence polarization, FITC-PAM2, GST-MLLE. inhibition, % at 20 µM. actives 0.36% (n = 360,000). Polyadenylate-binding protein 1 (Homo sapiens), P11940; in the data active = inhibition above about 35%, passing the limit was not always enough;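 note: plate controls were DMSO wells with GST-MLLE for no effect and wells lacking GST-MLLE protein for full effect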
PABP polyA inh – PABP poly(A) RNA binding inhibitors, primary screen, biochemical, fluorescence polarization, uHTS; inhibition, % at 35 µM; actives 1% (n = 290,000); AID 2014, 2009; Polyadenylate-binding protein 1 (Homo sapiens), P11940;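 note: calls also rest on retests at 20 µM and on dose response follow-up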
CRFR2-BP antag – antagonists of CRF-BP/CRF-R2 complex, primary screen, cell-based, HEK293, calcium dye fluorescence, uHTS. CRF-induced calcium fluorescence. inhibition, % at 11.8 µM. actives 0.59% (n = 350,000);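 active = inhibition of the ligand-induced calcium signal above about 50% at the single tested concentration, limit read from the data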
eIF4H FP inh – human eIF4H binding inhibitors, primary screen, translation initiation inhibitor project, biochemical, uHTS, fluorescence polarization; inhibition, % at 35 µM; AID 2012, 2009; eIF4H fluorescence polarization binding assay; actives 0.94% (n = 290,000);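 note: calls also rest on retests at 20 µM and on dose response follow-up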
* hit, by the source's call. Unless noted, the rule behind the calls is not given here.

Results for CC(CN1CCCCC1)NC(=O)c1scnc1-c1ccccc1 (stereo not drawn) ?
MLLE-PAM2 inh: 11.8

How did CN(CCc1ccccc1)C(=O)c1ccc(NC(=O)Cc2cccc(NC(=O)C3CCN(C(=O)c4ccccc4)CC3)c2)cc1 do in these assays?
MLLE-PAM2 inh: -4.2; CRFR2-BP antag: -2.6

Results for CN(CCC#N)C(=O)COC(=O)c1c2c(nc3ccccc13)/C(=C/c1ccco1)CC2 ?
PHOSPHO1 block: -32.1; MLLE-PAM2 inh: -5.1; PABP polyA inh: 5.9; CRFR2-BP antag: 2.2; eIF4H FP inh: 95.3*

Results for Cc1ccnc(NC(=O)c2ccc(C(=O)c3ccccc3)cc2)c1 ?
MLLE-PAM2 inh: 2.8; CRFR2-BP antag: 3.4

How did O=C(Cn1nc(C(F)F)cc1C(F)F)NNC(=S)Nc1ccc(F)cc1 do in these assays?
PHOSPHO1 block: 73.3*; MLLE-PAM2 inh: 21.6; PABP polyA inh: -2.8; CRFR2-BP antag: -8.3; eIF4H FP inh: 3.3

What do the screens show for `COc1cccc(-n2c(O)c(C=NCc3ccccn3)c3ccccc3c2=O)c1`?
PHOSPHO1 block: 21.9; MLLE-PAM2 inh: -7.8; PABP polyA inh: -8.7; CRFR2-BP antag: -10.0; eIF4H FP inh: -0.9

How did Cc1ccc(N2CC(C(=O)NC3=NCCS3)CC2=O)cc1 (stereo not drawn) do in these assays?
PHOSPHO1 block: 0.3; MLLE-PAM2 inh: 9.2; PABP polyA inh: -7.7; CRFR2-BP antag: -1.6; eIF4H FP inh: 6.8

How did c1nc(C2CCCCC2)cc2cc3c(cc12)OCO3 do in these assays?
MLLE-PAM2 inh: 7.3; CRFR2-BP antag: -11.4

What do the screens show for `Cc1ccccc1-n1c(O)cc(=O)[nH]c1=S`?
PHOSPHO1 block: 23.4; MLLE-PAM2 inh: 19.2; PABP polyA inh: 22.2; CRFR2-BP antag: 4.1; eIF4H FP inh: 52.9*

What do the screens show for `O=C(CN1C(=O)/C(=C/c2ccco2)SC1=S)NC1CCS(=O)(=O)C1` (stereo not drawn)?
PHOSPHO1 block: 15.9; MLLE-PAM2 inh: 26.3; PABP polyA inh: 51.0*; CRFR2-BP antag: 5.9; eIF4H FP inh: 74.2*

How did COc1ccc(Cl)cc1CC1(C)C(=O)Nc2ccc(S(=O)(=O)NC3CCCCC3)cc21 (stereo not drawn) do in these assays?
MLLE-PAM2 inh: 5.2

How did CC1CCC/C(=N\NC(=S)NCc2ccccc2)C1 (stereo not drawn) do in these assays?
PHOSPHO1 block: 85.0*; MLLE-PAM2 inh: -4.6; PABP polyA inh: 9.0; CRFR2-BP antag: 34.4; eIF4H FP inh: 7.8

Results for CCCOc1ccc(Cl)cc1/C=C1/C(=O)ON=C1C ?
PHOSPHO1 block: 5.2; MLLE-PAM2 inh: 9.5; PABP polyA inh: 4.2; CRFR2-BP antag: 10.3; eIF4H FP inh: -5.0

How did COc1ccc(Nc2nc(N)nc(CSc3nc(C)cc(C)n3)n2)cc1 do in these assays?
PHOSPHO1 block: 60.1*; MLLE-PAM2 inh: -15.9; PABP polyA inh: 1.8; CRFR2-BP antag: 3.0; eIF4H FP inh: -3.3

How did O=C(O)C1Nc2c(Cl)cc(Cl)c(Cl)c2C2C=CCC12 (stereo not drawn) do in these assays?
MLLE-PAM2 inh: -21.8; CRFR2-BP antag: 5.7

What do the screens show for `CCOC(=O)N1CCN(S(=O)(=O)c2ccc(C(=O)N(CCCN(C)C)c3nc4ccc(CC)cc4s3)cc2)CC1`?
PHOSPHO1 block: 27.6; MLLE-PAM2 inh: 4.2; PABP polyA inh: -4.0; CRFR2-BP antag: -3.9; eIF4H FP inh: -8.6

How did Cc1ccc(C(=O)CSc2cc(C)[nH]c(=O)n2)cc1 do in these assays?
PHOSPHO1 block: 40.8; MLLE-PAM2 inh: -49.3; PABP polyA inh: 11.7; CRFR2-BP antag: 5.8; eIF4H FP inh: 22.1

Results for CN(C)c1ccc(/C=N/Nc2ccc(-n3ccnc3)nn2)cc1 ?
PHOSPHO1 block: 85.7*; MLLE-PAM2 inh: 2.6; PABP polyA inh: 18.8; CRFR2-BP antag: -4.8; eIF4H FP inh: 0.3

How did CCOC(=O)c1ccc(NC(=O)c2nc(S(=O)(=O)Cc3ccccc3)ncc2Cl)cc1 do in these assays?
PHOSPHO1 block: 21.8; MLLE-PAM2 inh: 28.0; PABP polyA inh: -11.1; CRFR2-BP antag: 29.9; eIF4H FP inh: -10.7

How did CN(C(=O)CN1C(=O)NC2(CCc3ccccc32)C1=O)C1CCCCC1 (stereo not drawn) do in these assays?
MLLE-PAM2 inh: -14.2; CRFR2-BP antag: -21.9

What do the screens show for `C=CCN(c1ccccc1)S(=O)(=O)c1cccc(C(=O)N2CC(C)CC(C)C2)c1` (stereo not drawn)?
PHOSPHO1 block: 24.0; MLLE-PAM2 inh: 1.9; PABP polyA inh: -5.8; CRFR2-BP antag: 12.3; eIF4H FP inh: -14.7

Results for O=C(CSc1nnc(C2COc3ccccc3O2)o1)NC1CCCCC1 (stereo not drawn) ?
PHOSPHO1 block: 2.0; MLLE-PAM2 inh: 4.1; PABP polyA inh: 3.3; CRFR2-BP antag: 54.2*; eIF4H FP inh: -14.6

What do the screens show for `COc1ccc(C2Nc3ccccc3C(=O)N2c2ccccc2)cc1CSc1ccccn1` (stereo not drawn)?
PHOSPHO1 block: 1.6; MLLE-PAM2 inh: 12.7; PABP polyA inh: -5.7; CRFR2-BP antag: 57.8*; eIF4H FP inh: -2.6

Results for O=C(COc1ccc(F)cc1)N(Cc1cccc(Br)c1)C1CCS(=O)(=O)C1 (stereo not drawn) ?
PHOSPHO1 block: 64.7*; MLLE-PAM2 inh: 10.1; PABP polyA inh: -0.9; CRFR2-BP antag: 8.1; eIF4H FP inh: -12.2

How did Cc1c(Cl)c([N+](=O)[O-])nn1CC(=O)NC1CCCCC1 do in these assays?
PHOSPHO1 block: 31.4; MLLE-PAM2 inh: -4.6; PABP polyA inh: 8.5; CRFR2-BP antag: 98.5*; eIF4H FP inh: -10.8

Results for COc1cc([C@@H]2C[C@H]3CN(c4ccccc4)C(=O)[C@]34CCCN24)cc(OC)c1OC ?
PHOSPHO1 block: 19.5; MLLE-PAM2 inh: -17.6; PABP polyA inh: 44.4; CRFR2-BP antag: 4.9; eIF4H FP inh: 57.6

How did CNC(=O)c1ccc(CN(C)C(=O)c2cccc(S(=O)(=O)N3CCc4ccccc4C3)c2)cc1 do in these assays?
MLLE-PAM2 inh: -5.3; CRFR2-BP antag: -3.5

What do the screens show for `COCc1ccc(C(=O)N2CCCC(CNC(=O)c3ccc(F)cc3)C2)o1` (stereo not drawn)?
PHOSPHO1 block: 9.0; MLLE-PAM2 inh: 0.4; PABP polyA inh: -3.1; CRFR2-BP antag: 5.7; eIF4H FP inh: 12.9

What do the screens show for `Cc1c(NC(=O)CSc2nnc3c4ccccc4n(CCc4ccccc4)c3n2)c(=O)n(-c2ccccc2)n1C`?
PHOSPHO1 block: 63.9*; MLLE-PAM2 inh: 12.7; PABP polyA inh: -0.1; CRFR2-BP antag: 3.3; eIF4H FP inh: 11.2

How did CCCCN(C(=O)CSc1ncn[nH]1)c1c(N)n(Cc2ccccc2)c(=O)[nH]c1=O do in these assays?
MLLE-PAM2 inh: -0.8; CRFR2-BP antag: 70.1*

What do the screens show for `Nc1ccc2c(c1Cl)C(=O)c1ccc(N)c(Cl)c1C2=O`?
PHOSPHO1 block: 31.6; MLLE-PAM2 inh: 28.4; PABP polyA inh: 78.8*; CRFR2-BP antag: 6.0; eIF4H FP inh: 109.2*

Results for COc1cccc(CN(C)CC(=O)NC(=O)NCc2ccco2)c1 ?
PHOSPHO1 block: 3.6; MLLE-PAM2 inh: 2.6; PABP polyA inh: 30.0*; CRFR2-BP antag: 20.8; eIF4H FP inh: 50.0*

Results for O=C(Nc1nnc(COc2ccc(F)cc2)s1)c1cccs1 ?
PHOSPHO1 block: 38.1; MLLE-PAM2 inh: 6.7; PABP polyA inh: 14.4; CRFR2-BP antag: -23.1; eIF4H FP inh: -5.4

Source: PubChem (Sanford-Burnham Center for Chemical Genomics)
